The source of these data is the antibiotic and cytotoxicity screens of Wong et al. (2023).

Hit rate of the full screen: of about 39,000 compounds, about 3,300 (8.5%) were called active. The sample holds actives, similar compounds and a random draw of the others, so the mix is not that of the screen.

In this experiment the test system is HepG2. Briefly: cytotoxicity call (relative viability < 0.9). To be noted: 10 µM.
Regarding `Cc1n[nH]c(NCc2ccco2)nc1=O`, the cytotoxicity call was “inactive”. `COc1ccc(NC(=O)Nc2ccc3c(c2)CC(=O)N([C@H](C)CO)C[C@@H](C)[C@@H](CN(C)S(=O)(=O)c2cn(C)cn2)O3)cc1`: the cytotoxicity call was “inactive”. On to `C=C1C[C@@]23CC[C@@H]4[C@@](C)(CCC[C@@]4(C)C(=O)OC)[C@H]2CC[C@@H]1C3`, for which the cytotoxicity call was “inactive”.

Take `COCC(=O)Nc1ccc2c(c1)C(=O)N(C)[C@@H]1CC[C@H](CC(=O)NCc3ccc(OC)cc3)O[C@H]1CO2`: the cytotoxicity call was “inactive”. The entry for `C[C@@H]1CN([C@H](C)CO)C(=O)c2cc(NS(=O)(=O)c3ccc(F)cc3)ccc2O[C@@H]1CN(C)C(=O)Nc1ccc(C(F)(F)F)cc1` is “inactive”; for `COc1ccc(CN(C)C[C@H]2Oc3ccc(NC(=O)Nc4cccc5ccccc45)cc3CC(=O)N([C@@H](C)CO)C[C@H]2C)cc1` it is “active”; for `Cc1ccc(S(=O)(=O)N[C@H]2C=C[C@@H](CC(=O)NCCN3CCCCC3)O[C@@H]2CO)cc1` it is “inactive”. The entry for `C[C@@H]1CCCCO[C@@H](CN(C)C(=O)c2ccccc2)[C@H](C)CN([C@H](C)CO)C(=O)c2cc(NC(=O)Nc3ccc4c(c3)OCO4)ccc2O1` is “inactive”; for `Cc1cccc(NC(=O)Nc2ccc3c(c2)C(=O)N(C)[C@@H]2CC[C@H](CC(=O)NCc4ccccc4Cl)O[C@H]2CO3)c1` it is “inactive”. With `COc1ccc2c3c([nH]c2c1)[C@H](CO)N(CC1CCCC1)C[C@]13CCN(CC1)C(=O)Nc1cccc(c1)F` the entry was “inactive”.

In the case of `O=C(Cc1ccncc1)Nc1ccc2c(c1)[C@H]1C[C@H](CC(=O)N3CCc4ccccc4C3)O[C@H](CO)[C@H]1O2`, the cytotoxicity call was “inactive”. On to `C[C@@H]1CCCCO[C@H](CN(C)Cc2ccc(Cl)c(Cl)c2)[C@@H](C)CN([C@H](C)CO)C(=O)c2cc(NC(=O)Cc3ccccc3)ccc2O1`, for which the cytotoxicity call was “active”. For the molecule `CCCOC(=S)N[C@H]1OC[C@@H](O)[C@@H](O)[C@@H]1O`, the cytotoxicity call was “inactive”. The entry for `COC1=C2C[C@@H](C)C[C@H](OC)[C@H](O)[C@@H](C)/C=C(\C)[C@H](OC(N)=O)[C@@H](OC)/C=C/C=C(\C)C(=O)NC(=CC1=O)C2=O` is “active”; for `CCOc1ccc(C(=O)Nc2ccc(S(=O)(=O)N3CCCC[C@@H]3c3cccnc3)cc2)cc1OCC` it is “inactive”. As to `COCC(=O)Nc1ccc2c(c1)C(=O)N(C)[C@H]1CC[C@@H](CC(=O)NCc3ccc(OC)cc3)O[C@@H]1CO2`, the cytotoxicity call was “inactive”. `C[C@H]1CN([C@@H](C)CO)S(=O)(=O)c2ccc(C#CCN(C)C)cc2O[C@@H]1CN(C)Cc1ccc2c(c1)OCO2`: the cytotoxicity call was “inactive”.

As for `COC(=O)[C@H](Cc1ccccc1)N1CC2=CC(=O)[C@H](C3CC3)[C@H]2[C@@H]1[C@@H](O)CCn1cc(-c2cccc(/C=C/C(=O)NO)c2)nn1`, the cytotoxicity call was “inactive”. `C[C@@H]1O[C@@H](O[C@H]2[C@H](O)[C@@H](O)[C@H](OC[C@H]3O[C@@H](OC(=O)[C@]45CCC(C)(C)C[C@@H]4C4=CC[C@H]6[C@@]7(C)CC[C@H](O[C@H]8OC[C@H](O)[C@H](O)[C@H]8O[C@H]8O[C@@H](C)[C@H](O)[C@@H](O)[C@H]8O)[C@@](C)(CO)[C@@H]7CC[C@@]6(C)[C@]4(C)CC5)[C@H](O)[C@@H](O)[C@@H]3O)O[C@@H]2CO)[C@H](O)[C@H](O)[C@H]1O`: the cytotoxicity call was “inactive”.

For the molecule `C[C@@H]1CN([C@@H](C)CO)C(=O)c2cc(NC(=O)Cc3ccccc3)ccc2O[C@@H](C)CCCCO[C@@H]1CN(C)C(=O)Nc1cccc2ccccc12`, the cytotoxicity call was “active”. With `C[C@H](CO)N1C[C@H](C)[C@H](CN(C)C(=O)Nc2cccc3ccccc23)Oc2c(NC(=O)Nc3ccc(C(F)(F)F)cc3)cccc2C1=O` the entry was “active”; with `C[C@H]1CN([C@@H](C)CO)C(=O)c2cccc(NS(=O)(=O)c3cn(C)cn3)c2O[C@@H]1CN(C)C(=O)Nc1ccc(F)cc1`, “inactive”. The entry for `NC[C@@H]1CC(=O)N(c2ccccc2)C1` is “active”; for `CC(=O)c1ccccc1OC[C@@H](O)CN(CCO)CCO` it is “inactive”. With `C[C@@H]1CN([C@H](C)CO)C(=O)c2cccc(NC(=O)Nc3ccc4c(c3)OCO4)c2O[C@@H]1CN(C)Cc1ccc(C(=O)Nc2ccccc2N)cc1` the entry was “inactive”; with `Cc1cc(=O)[nH][nH]1`, “inactive”; with `COc1ccc2c3c([nH]c2c1)[C@H](CO)N(Cc1ccc(cc1)Cl)C[C@]13CCN(CC1)Cc1ccccc1`, “active”. For the molecule `COc1ccc(NC(=O)N(C)C[C@@H]2Oc3ccc(NC(=O)CCCCCC(=O)Nc4ccccc4N)cc3C(=O)N([C@H](C)CO)C[C@H]2C)cc1`, the cytotoxicity call was “inactive”.

In the case of `C[C@H](O)C#Cc1ccc2c(c1)O[C@H](CN(C)C(=O)c1ccncc1)[C@@H](C)CN([C@@H](C)CO)S2(=O)=O`, the cytotoxicity call was “inactive”. Take `COc1ccc([Si](C)(C)[C@@H]2[C@@H](CC(=O)N3Cc4ccccc4C[C@H]3CO)O[C@]3(C(=O)N(Cc4ccc(I)cc4)c4ccccc43)[C@H]2C)cc1`: the cytotoxicity call is “inactive”. For `O=C(CCCCCNC(=O)OCc1ccc(CO[C@@H]2C[C@H](C3CCCCC3)C=C(C(=O)N3CCCCCCC3)O2)cc1)NO`, the cytotoxicity call is “inactive”. With `C[C@H]1CN([C@@H](C)CO)C(=O)Cc2cc(NC(=O)Cc3cn(C)c4ccccc34)ccc2O[C@H]1CN(C)C(=O)Nc1ccc(C(F)(F)F)cc1` the entry was “inactive”. With `C[C@H](CO)N1C[C@H](C)[C@H](CN(C)C(=O)Nc2ccccc2)Oc2ccc(NC(=O)CCN3CCOCC3)cc2C1=O` the entry was “inactive”; with `C[C@H]1CN([C@@H](C)CO)C(=O)c2cc(C#CCN(C)C)cnc2O[C@@H]1CN(C)Cc1ccc(C(=O)O)cc1`, “inactive”; with `Nc1nc(Cl)nc2c1ncn2[C@H]1C[C@@H](O)[C@@H](CO)O1`, “inactive”. The entry for `NCC(=O)NC1CCCCC1` is “inactive”.

Turning to `C[C@@H]1CCCCO[C@@H](CN(C)C(=O)CCC(F)(F)F)[C@@H](C)CN([C@H](C)CO)C(=O)c2cc(NC(=O)Nc3ccccc3)ccc2O1`, the cytotoxicity call is “inactive”. The entry for `COc1ccc(CN(C)C[C@H]2OCCCC[C@H](C)Oc3ccc(NC(=O)Nc4ccc(F)cc4)cc3C(=O)N([C@@H](C)CO)C[C@H]2C)cc1` is “active”. With `Cc1c(-c2ccccc2)n(C[C@@H](O)CN)c2ccccc12` the entry was “active”; with `COc1ccc(NC(=O)Nc2ccc3c(c2)C(=O)N([C@H](C)CO)C[C@H](C)[C@@H](CN(C)C(=O)Cc2ccccc2)OCCCC[C@@H](C)O3)cc1`, “inactive”.

As for `C[C@H]1CN([C@@H](C)CO)C(=O)c2cc(NC(=O)Nc3ccccc3)ccc2O[C@H]1CN(C)C(=O)Nc1cccc2ccccc12`, the cytotoxicity call was “inactive”. With `Cc1noc(C)c1NC(=O)Nc1ccc2c(c1)C(=O)N([C@@H](C)CO)C[C@@H](C)[C@H](CN(C)Cc1ccccc1)OCCCC[C@H](C)O2` the entry was “inactive”; with `C[C@@H]1CCCCO[C@@H](CN(C)C(=O)CCC(F)(F)F)[C@@H](C)CN([C@@H](C)CO)C(=O)c2cc(NC(=O)Nc3ccc4c(c3)OCO4)ccc2O1`, “inactive”. The entry for `C[C@@H]1CCCCO[C@H](CN(C)Cc2ccc(C(F)(F)F)cc2)[C@H](C)CN([C@H](C)CO)C(=O)c2cc(NC(=O)Nc3ccc4c(c3)OCO4)ccc2O1` is “active”. Take `C[C@@H]1CN([C@H](C)CO)S(=O)(=O)c2ccc(C#Cc3ccccc3)cc2O[C@@H]1CN(C)S(=O)(=O)c1cn(C)cn1`: the cytotoxicity call is “inactive”.

Turning to `COc1ccc(S(=O)(=O)N(C)C[C@H]2OCCCC[C@@H](C)Oc3ccc(NC(=O)Nc4ccc(C(F)(F)F)cc4)cc3C(=O)N([C@@H](C)CO)C[C@H]2C)cc1`, the cytotoxicity call was “active”. The entry for `Cc1noc(C)c1S(=O)(=O)Nc1ccc2c(c1)C(=O)N([C@@H](C)CO)C[C@H](C)[C@@H](CN(C)C(=O)NC1CCCCC1)O2` is “inactive”; for `C[C@@H]1CN([C@H](C)CO)C(=O)c2cc(NC(=O)CCC(F)(F)F)ccc2O[C@H]1CN(C)Cc1ccc(C(F)(F)F)cc1` it is “inactive”; for `C[C@H]1CN([C@@H](C)CO)C(=O)c2cc(NC(=O)Cn3cnnn3)ccc2O[C@@H]1CN(C)S(C)(=O)=O` it is “inactive”.

Take `CC(=O)n1cc([C@@H]2C=C(C(=O)N3CCN(C)CC3)O[C@H](OCc3ccc(CO)cc3)C2)c2ccccc21`: the cytotoxicity call is “inactive”. With `O=C(CCCCCC(=O)Nc1ccccc1O)N/N=C/C[P+](c1ccccc1)(c1ccccc1)c1ccccc1` the entry was “inactive”.
